# PubChem BioAssay (NCI)
# About 83,000 compounds went through this panel and 20% of them were active in at least one assay; those are over-represented in the sample as a whole.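 96-well plates, one dose, 48 hours. Percent growth reported; active if below 10.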 Unmarked numbers belong to inactive results. Calls of active or inactive are those of the source.
# What was measured:
# Experiment in all cases: NCI-60 one-dose screen, 48 h (100 = growth as untreated, 0 = no growth, -100 = all killed)
# Details in all cases: 10 µM
# SR leukemia = test system: SR leukemia
# RPMI-8226 leukemia = test system: RPMI-8226 leukemia
# OVCAR-8 ovarian = test system: OVCAR-8 ovarian
# OVCAR-5 ovarian = test system: OVCAR-5 ovarian
# OVCAR-4 ovarian = test system: OVCAR-4 ovarian
# SK-OV-3 ovarian = test system: SK-OV-3 ovarian
# IGROV1 ovarian = test system: IGROV1 ovarian
# OVCAR-3 ovarian = test system: OVCAR-3 ovarian
# HS 578T breast = test system: HS 578T breast
# NCI/ADR-RES ovarian = test system: NCI/ADR-RES ovarian
Compound,growth (SR leukemia),growth (RPMI-8226 leukemia),growth (OVCAR-8 ovarian),growth (OVCAR-5 ovarian),growth (OVCAR-4 ovarian),growth (SK-OV-3 ovarian),growth (IGROV1 ovarian),growth (OVCAR-3 ovarian),growth (HS 578T breast),growth (NCI/ADR-RES ovarian)
CCC(c1ccc(OC)cc1)C(CC)c1ccc(O)c(CN2CCN(C)CC2)c1 (stereo not given),4.26% (active),-21.6% (active),67%,80.4%,60.2%,78.7%,68.5%,79.8%,61.4%,60.3%
Cc1cccc(N=Cc2ccccc2O)c1C,111%,96.9%,98.2%,108%,104%,108%,115%,113%,101%,101%
CNS(=O)(=O)Oc1ccc(-c2sc3cc(OS(=O)(=O)NC)ccc3c2C(=O)c2ccc(OCCN3CCCCC3)cc2)cc1,27%,35.9%,86.6%,88.3%,69.8%,76.1%,85.6%,83.6%,58.9%,71.4%
COc1cc(-c2nn(-c3ccc(NC(=O)NCCCNC(=O)c4ccccc4)cc3)cc2-c2ccncc2)ccc1Cl,20.2%,-3.49% (active),20.6%,53%,44.4%,23.8%,38.1%,20.6%,40%,69.4%
COc1cc2ncnc(NC3CCC(O)CC3)c2cc1OC (stereo not given),77.4%,104%,97.4%,92.1%,103%,109%,97.1%,111%,95.5%,100%
CN(C)CCCN1c2ccccc2CCc2ccc(Cl)cc21,49.2%,47.8%,77.1%,77.5%,53.1%,82.4%,59.3%,72.3%,68.7%,59.5%
COc1cc(-c2nn(-c3cccc(NC(=O)NCCNC(=O)c4cccc(C(F)(F)F)c4)c3)cc2-c2ccncc2)ccc1Cl,10.4%,21.4%,44.1%,85.1%,49.4%,49.9%,57.3%,16.2%,24.1%,80.3%
CC(=O)[C@H]1CC[C@]2(C)[C@@H]1CC[C@@H]1[C@@]3(C)CC(CCC#N)(CCC#N)C(=O)C(C)(C)[C@@H]3CC[C@]12C,101%,107%,106%,88.5%,87.2%,103%,98.4%,107%,90.5%,90.5%
COc1cc(/C=C2\CCCC3C2=Nc2ccccc2NC3c2cc(OC)c(OC)c(OC)c2)cc(OC)c1OC (stereo not given),2.76% (active),-10.9% (active),18.7%,16.5%,33.5%,45.4%,-21% (active),-7.11% (active),53.2%,5.96% (active)
COc1cc(C(=O)N2CCN(c3cc4c(cc3F)c(=O)c(C(=O)NO)cn4C3CC3)CC2)cc(OC)c1OC,95%,85.2%,106%,98.1%,101%,103%,110%,108%,105%,100%
COc1cc(/C=C2\CCCC3=C2NC(N)=NC3c2cc(OC)c(OC)c(OC)c2)cc(OC)c1OC (stereo not given),1.07% (active),-15.4% (active),-35.8% (active),6.85% (active),27%,7.16% (active),-19.4% (active),-17.7% (active),37%,3.96% (active)
Nc1nc(Cl)nc2c1ncn2C1O[C@H](CO)[C@@H](O)[C@@H]1F (stereo not given in full),7.7% (active),105%,27.1%,47.4%,80.2%,34.5%,53%,60.7%,82.5%,16.6%
CS(=O)(=O)c1nccc(-c2c(-c3cccc(OCCN4CCOCC4)c3)nc3sccn23)n1,78.3%,47.8%,92.1%,96.6%,76.8%,84.9%,80.2%,94.8%,88.7%,93.3%
Cc1c2c(nn1C(=O)c1nn(-c3ccc(Cl)cc3)cc1O)-c1ccccc1CC2,-39.9% (active),-35.3% (active),6.41% (active),40.8%,15.6%,13%,17.8%,-3.9% (active),71.5%,6% (active)
O=S(=O)(O)c1cccc(Nc2ccc3ccccc3c2)c1,92%,95.5%,92.4%,106%,99%,87.9%,84.4%,97.5%,96.6%,97.4%
c1ccc(CSc2ncccc2-c2nnc(SCCN3CCOCC3)o2)cc1,104%,104%,109%,119%,106%,109%,98.3%,120%,133%,107%
COc1cc(/C=C/c2cc(/C=C/c3ccc(O)c(OC)c3)nc(N)n2)ccc1O,-7.94% (active),2.88% (active),9.33% (active),5.83% (active),18.3%,-17.4% (active),3.42% (active),-7.57% (active),-0.999% (active),39.3%
COc1cc2cc(Oc3ccc(NC(=O)Nc4cccc(C(F)(F)F)c4)cc3)c(C)nc2cc1OC,-6.62% (active),-5.94% (active),8.32% (active),27.8%,31.7%,3.35% (active),8.77% (active),-0.54% (active),22.5%,6.98% (active)
CCOC(=O)c1cc(C(=O)c2cc(OC)c(OC)c(OC)c2)n2nc(C)ccc12,23%,18%,25.4%,64.9%,51.8%,24.1%,39.8%,12.5%,55.9%,20.9%
O=C(CCCCC(=O)Oc1c(Cl)cc(Cl)cc1[N+](=O)[O-])Oc1c(Cl)cc(Cl)cc1[N+](=O)[O-],85.4%,92.9%,106%,109%,104%,103%,101%,105%,105%,102%
O=C(Nc1cc(Cl)cc2c1-c1ccc(Cl)cc1C2O)C(Cl)Cl (stereo not given),82.3%,65%,86.5%,94.8%,62.9%,102%,73.2%,97.3%,78.8%,83.5%
